# CD11b adhes enh – increases human CD11b/CD18 adhesion to fibrinogen; P05107+P11215; K562 CD11b/CD18 adhesion to fibrinogen, ATPlite luminescence; activation, % at 10 µM; 93,000 tested, 0.07% active;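 active = 10 µM primary screen giving 50% or more activity, confirmed by 40% or more on retest at that dose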
# E coli RNAP – blocks E. coli RNA polymerase transcription; inhibition, %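 (tested at 10 µM)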; P0A8V2; fluorescence transcription assay; 62,000 tested, 0.2% active; in the data active = inhibition above about 20%;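 note: 0% = enzyme without compound and 100% = no enzyme blank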
# CD11b adhes inh – inhibitors of human CD11b/CD18 binding to fibrinogen; P05107+P11215; K562 CD11b/CD18 adhesion to fibrinogen, ATPlite luminescence; Mn2+ added to activate the integrin; inhibition, % at 10 µM; 93,000 tested, 0.54% active; AID 1497;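 active = primary inhibition of 50% or more at 10 µM, then 40% or more on retest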
# Cav32 inh – inhibitors of human Cav3.2 T-type calcium channel. O95180. Cav3.2-expressing cells, Fluo-4 calcium fluorescence FDSS; active compounds read low. B-score at 10 µM. 100,000 tested, 4% active;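 active = single-dose well whose peak fluorescence ratio is a statistical outlier from its plate by either plate-standardised score or position-corrected B-score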
# PTK2B oligo ant – Pyk2 (human) oligomerization antagonism | Q293 cells, Pyk2 FERM NanoBiT luminescence; active compounds read low | z-score (the deposit names both 25 µM and 10 µM) | 99,000 tested, 0.83% active | AID 1347419;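 active = Z-score of -3 or lower, scaled per plate to the spread of control and sample wells; inactive = z-score above -3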;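 note: negative z-score means lost luminescence so less FERM oligomerization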
# Starred values were filed as active, the others as inactive; · = not tested or not shown. Sampled rows, rich in hits. Any-hit rate of the full collection: about 4.2%.
SMILES,CD11b adhes enh,E coli RNAP,CD11b adhes inh,Cav32 inh,PTK2B oligo ant
Cc1ccccc1Cn1c(C(=O)OC(C)C)cc2c1ccn2C,·,·,·,-0.84,0.94
Cc1ccc2[nH]c(=O)c(CN(Cc3ccc4c(c3)OCO4)Cc3nnnn3Cc3ccco3)cc2c1,2,7,10,-5.8*,0.3
O=C(NC(NC(=S)Nc1ccccc1)C(Cl)(Cl)Cl)c1cccc(Cl)c1 (configuration not stated),-4,·,11,-1.6,-2.7
Cn1cccc1Cc1nnc(SCC(=O)Nc2cccc(F)c2)n1-c1ccc(F)cc1,1,11,-7,-7.3*,·
COc1ccc(-c2nnn(CC(=O)N(CC(=O)NC3CCCC3)Cc3cccs3)n2)cc1OC,1,8,-5,-0.53,1.6
Cc1ccc(C(=O)Nc2nc(=O)n(C(=O)c3ccccc3Cl)s2)cc1,-4,·,41,-6.1*,-0.4
Cc1cc(N2CCN(S(=O)(=O)c3ccc(Cl)cc3)CC2)c2ccccc2n1,-8,3,85*,-1.9,-0.55
O=C(O)CCSc1nc(C(F)(F)F)cc(=O)n1-c1ccccc1,1,·,-7,-0.006,0.65
COc1ccc(CN(C(=O)Cc2c[nH]c3ccccc23)C(C(=O)NC2CCCCC2)c2ccc(C)o2)cc1 (configuration not stated),-2,·,-40,-7.3*,-1.1
O=C(Nc1ccccc1)OCN1C(=O)c2ccccc2C1=O,·,·,·,-0.57,1.8
O=C(NC(=S)NNC(=O)c1cccs1)c1ccc(Br)o1,-2,·,23,-7.4*,0.52
COc1ccc(/C=C2/C(=O)N(c3nc4ccccc4s3)N=C2CSc2ccc(Cl)cc2)cc1,77,·,-7,·,·
CCC1=C(OC(=O)N(CC)CC)N2C(=O)OC(=NCC(=O)OC)[C@]2(Cc2ccccc2)[C@H]2C1=CC[C@H]1C(=O)N(c3ccccc3)C(=O)[C@H]12,·,·,·,-0.29,·
Cc1cccc(NC(=O)C2(c3ccccc3)CC2(Cl)Cl)c1 (configuration not stated),·,·,·,-8*,-2
Cc1ccc(S(=O)(=O)N2CCC(C(=O)NNS(=O)(=O)c3ccc(Cl)cc3)CC2)cc1,·,·,·,-1.9,-0.26
Cc1cccc(N2CCN(C(=O)c3ccncc3)CC2)c1C,0,8,8,1.5,1.4
S=C1N(c2ccccc2)C(c2ccc(Cl)cc2)N2CCCN12 (configuration not stated),0,·,-6,-4.8*,-0.64
O=S(=O)(c1ccccc1)c1cnc(-c2cccnc2)nc1-c1ccccc1,-3,·,2,·,-0.53
Cc1ccc(Nc2nc(Nc3ccc(C)cc3)nc(SC3=NCCS3)n2)cc1,1,·,-10,·,-1.5
O=C(c1cccs1)N1CCN(Cc2cccc([N+](=O)[O-])c2)CC1,-3,·,-4,·,·
O=C(NC1CC2CCCC(C1)N2C(=O)Nc1ccc(Cl)c(C(F)(F)F)c1)C1CC1 (configuration not stated),·,·,·,-5.7*,1.1
Cc1cc(N2CCOCC2)n2nc(C)c(-c3ccccc3)c2n1,3,6,9,3.8*,0.75
O=C(CCc1ccccc1)NNC(=S)NC(=O)c1ccc(Cl)cc1,-1,·,-9,-3.7*,·
CCOc1ccc(Br)cc1/C(C)=N\NC1=NCCN1,-6,·,84*,0.79,0.93
CCOc1ccc(/C(O)=C2/C(=O)C(=O)N(c3nc(C)c(C)s3)C2c2ccco2)cc1 (configuration not stated),-4,·,-1,-5.7*,0.38
SMILES,CD11b adhes enh,E coli RNAP,CD11b adhes inh,Cav32 inh,PTK2B oligo ant
O=C(NCCn1cc(SCc2ccc(F)cc2)c2ccccc21)c1ccccc1F,·,·,·,-4.7*,·
C=CCn1c(-c2ccc(OC)cc2)nc2ccccc21,-3,11,14,-0.84,-0.1
CCc1nnc(NC(=O)CSc2nnc(-c3ccccc3O)n2CC)s1,-4,·,-5,-4.8,-0.58
Cc1ccc(C)c2[nH]c(=O)c(CN(CCN3CCCC3)C(=O)Nc3cccc(Cl)c3)cc12,-1,2,0,-7.6*,2.3
CC1=C(C(=O)Nc2ccc(C)cn2)C(c2cnn(C)c2)C2=C(CCCC2=O)N1 (configuration not stated),·,·,·,·,0.71
CC(C)C[C@H](NC(=O)OC(C)(C)C)c1nnc(SCC(=O)Nc2ccc(Br)cc2)o1,5,7,24,-6.5*,1
CCCCNC(=O)c1onc(CSc2ccc(Cl)cc2)c1C(=O)O,-3,·,-1,-1.6,·

# Bioassay records: PubChem BioAssay, several laboratories
